Source: PubChem BioAssay (NCATS)
Records with an inconclusive call do not appear. Where a call stands in place of a potency, no number is given. Activity calls are given as the source filed them. The call rests on the fitted dose curve; in most records, active means well fitted inhibition curve with a large enough effect; inconclusive means small, poorly fitted or top-dose-only effect; inactive means flat fitted curve, though single readings scatter.

Target: Calcium and integrin-binding protein 1 (Homo sapiens) (UniProt Q99828)
Sequence (Q99828 whole entry, looked up): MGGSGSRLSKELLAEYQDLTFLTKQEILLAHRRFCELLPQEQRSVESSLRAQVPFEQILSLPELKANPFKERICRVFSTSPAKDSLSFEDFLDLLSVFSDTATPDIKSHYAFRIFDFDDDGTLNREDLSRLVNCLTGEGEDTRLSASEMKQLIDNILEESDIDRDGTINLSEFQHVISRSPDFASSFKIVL
Assay: Primary qHTS for Identification of Calcium Integrin Binding Protein 1 (CIB1) Competitor (AID 1508620); further: top concentration of the series differs between compounds
Conditions: CIB1-GST / FITC-alphaIIb peptide fluorescence polarization; series mostly up to 114 µM
In short: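 Fluorescence polarization competition: GST-tagged CIB1 (1 uM final) preincubated with compound 15 min at room temperature, then FITC-labelled alphaIIb peptide (100 nM final) added. After 15 min at room temperature, polarization read at Ex 480/Em 540.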

Row | SMILES | Potency
1 | COc1cccc(S(=O)(=O)NC2CCN(C#N)C2)c1 (stereo not given) | inactive
2 | O=[N+]([O-])c1ccc(-c2nc(Nc3ccc(F)c(F)c3)c3ccccc3n2)cc1 | inactive
3 | O=C(Nc1cccc(Cc2ccccc2)c1)c1ccc(-c2cccc([N+](=O)[O-])c2)o1 | inactive
4 | CC(=O)N1CCN(c2ccc(NCc3cccc(C)c3)cc2)CC1 | inactive
5 | N#CC1=C(NC=NCc2ccccc2)Oc2ccc3ccccc3c2C1c1ccccc1 (stereo not given) | inactive
6 | COc1cccc(OC)c1C1=Nn2c(nnc2-c2ccccc2C)SC1 | inactive
7 | N#Cc1ccc(NC(=O)Nc2nnc(-c3ccncc3)s2)cc1 | inactive
8 | O=C(Nc1cccc(C(=O)O)c1)Nc1nnc(-c2ccncc2)s1 | inactive
9 | CC(=O)Nc1sc2c(c1-c1cncnc1)CCNC2 | inactive
10 | O=C(Nc1ccc(-c2nc3ccccc3[nH]2)cc1)c1ccc(Cl)c(Cl)c1 | inactive
11 | O=C1CCc2cc(S(=O)(=O)Nc3ccc(-c4ccccc4)cc3)ccc2N1 | inactive
12 | Cc1cc(C)n2ncc(C(=O)Nc3ccc(Br)cc3)c2n1 | inactive
13 | Cc1cc(C)nc(/N=C(\NC#N)N2CCN(c3cccc(C(F)(F)F)c3)CC2)c1 | inactive
14 | O=C(Nc1ccc(O)c2ncccc12)c1ccccc1F | inactive
15 | N#Cc1c(-c2ccc(OCCOCCOCCNC(=O)CCCC[C@@H]3SC[C@@H]4NC(=O)N[C@@H]43)cc2)no[n+]1[O-] | inactive
16 | N/C(=N\c1nnc(-c2ccncc2)s1)Nc1ccc(Cl)c(Cl)c1 | inactive
17 | CCOC(=O)CCc1cc(F)c(S(=O)(=O)N2CCN(S(=O)(=O)c3ccc4c(c3)OCCO4)CC2)cc1F | inactive
18 | Cc1cc(NCc2ccc(NC(=O)Cc3ccc(Cl)c(Cl)c3)cc2)no1 | inactive
19 | Oc1ccc(/C=C/c2c(F)cccc2F)c2cccnc12 | inactive
20 | C=CCSc1nnc(-c2cccc3ccccc23)o1 | inactive
21 | Cc1scc2c1C(=O)NS2(=O)=O | inactive
22 | COc1cccc(C2c3c(ncn(-c4cccc(Br)c4)c3=N)Oc3ccc4ccccc4c32)c1 (stereo not given) | inactive
23 | Cc1cc2c(s1)c1cnn(Cc3cc(C(F)(F)F)cc(Cl)c3F)c(=O)c1n2C | inactive
24 | NC(=O)N1CCN(c2nc(-c3ccc(Br)cc3)cs2)CC1 | inactive

Row | SMILES | Potency
25 | O=C(OCC#CCSc1nnc(-c2cccc3ccccc23)o1)c1ccc(F)cc1 | inactive
26 | CC(=O)N1CCN(c2ccc(NCc3ccccc3)cc2)CC1 | inactive
27 | COc1ccc(S(=O)(=O)N2CCN(S(=O)(=O)c3c(F)cccc3F)CC2)cc1 | inactive
28 | Oc1ccc(CNc2cc(Br)ccn2)c2cccnc12 | inactive
29 | CCC1CCC2(C1)N=C(Nc1nc3ccccc3o1)NC1=C2C(=O)CCC1 (stereo not given) | inactive
30 | OCc1ccnc(NC(=S)N2CCN(c3cccc(C(F)(F)F)c3)CC2)c1 | inactive
31 | COc1ccc(C2=Nn3c(nnc3-c3cccc(OC)c3OC)SC2)cc1OC | inactive
32 | Cc1cc2c(s1)c1cnn(Cc3cccc(Cl)c3F)c(=O)c1n2C | inactive
33 | Fc1ccccc1-c1nc(-c2ccccc2)no1 | inactive
34 | O=C(Cc1nnc(-c2cc3ccccc3[nH]2)o1)Nc1cc(C(F)(F)F)ccc1Cl | inactive
35 | FC(F)(F)c1cccc(N2CCN(C(=S)Nc3ccncc3)CC2)c1 | inactive
36 | COc1cc(F)cc(F)c1[S+](=O)([O-])N1CCN([S+](=O)([O-])c2ccc3c(c2)OCCO3)CC1 | inactive
37 | COc1cccc(N2C(=O)c3ccccc3C2=O)n1 | inactive
38 | O=C(O)c1cccc(-c2cccc(-c3nn4c(=O)cc(N5CCNCC5)nc4s3)c2)c1 | inactive
39 | Cc1cc(C)nc(NC(=S)N2CCN(c3cncc4ccccc34)CC2)c1 | inactive
40 | Nc1ccc2c(c1)C(=O)NS2(=O)=O | inactive
41 | Cc1ccnc(NC(=S)N2CCN(c3ccc(Br)cc3)CC2)c1 | inactive
42 | Cc1cc(C)n2ncc(C(=O)Nc3ccccc3C)c2n1 | inactive
43 | COc1ccc(C2Nc3ccccc3C(=O)N2C2CCCC2)cc1COc1ccc(NC(C)=O)cc1 (stereo not given) | inactive
44 | NC(=O)C1CCN(c2ncc(-c3cccc(N4CCOCC4)c3)s2)CC1 | inactive
45 | O=C(Nc1ccc(-c2ccccc2)nc1)c1cccs1 | inactive
46 | COc1ccc(CN(Cc2ccccc2)C(=O)c2ccccc2)cc1COc1ccc(NC(C)=O)cc1 | inactive
47 | O=[S+]([O-])(Nc1ccc(-c2nc3ccccc3[nH]2)cc1)c1ccc2c(c1)CCO2 | inactive
48 | COc1ccc(NCc2ccc(O)c3ncccc23)nc1 | inactive

Row | SMILES | Potency
49 | Cc1ccc(OCCn2c(CCNC(=O)/C=C/c3ccccc3Cl)nc3ccccc32)cc1 | inactive
50 | Cc1cc(C)n2ncc(C(=O)N3CCCC3)c2n1 | inactive
51 | CC1=C(C(=O)NCc2ccccc2)C(c2ccccc2Br)N=C(Nc2nc3ccccc3o2)N1 (stereo not given) | inactive
52 | Fc1ccc(-c2ccc(Nc3nc(-c4ccncc4)nc4ccccc34)cc2F)c(Cl)c1 | inactive
53 | Cc1ccnc(NC(=S)Nc2cccc(C(F)(F)F)c2)c1 | inactive
54 | O=[N+]([O-])c1ccccc1S(=O)(=O)N1CCN(S(=O)(=O)c2ccc3c(c2)OCCO3)CC1 | inactive
55 | CCN(Cc1ccccc1)c1ccc(Br)cn1 | inactive
56 | O=S(=O)(NC1CCN(S(=O)(=O)c2c(F)cccc2F)C1)c1ccc2c(c1)OCCO2 (stereo not given) | inactive
57 | COc1ccc(NC(=O)C(OC(=O)CNC(=O)c2ccccc2)c2ccccc2)c(C)c1 (stereo not given) | inactive
58 | Cc1ccnc(NC(=S)N2CCN(c3ccc(N)cc3)CC2)c1 | inactive
59 | OC(c1ccccc1)(c1ccccc1)c1cnc2ccccn12 | inactive
60 | COc1ccc2oc(NC3=NC(c4[nH]ncc4Cl)C4=C(CCCC4=O)N3)nc2c1 (stereo not given) | inactive
61 | CC(C)(C)OC(=O)n1c2ccsc2c2cnn(Cc3ccccc3F)c(=O)c21 | inactive
62 | COc1ccc(C2=Nn3c(nnc3-c3ccccc3O)SC2)cc1OC | inactive
63 | O=C(/C=C/c1ccc([N+](=O)[O-])o1)Nc1cccc([S+](=O)([O-])Nc2ccccc2F)c1 | inactive
64 | Cc1ccc(N[S+](=O)([O-])c2cc3c(cc2NC2CC2)NC(=O)CC3)cc1C | inactive
65 | Cc1cc2c(s1)c1cnn(Cc3c(F)ccc(C)c3Cl)c(=O)c1n2C | inactive
66 | Cc1c(C(=O)NCC2CCCO2)[nH]c2c1C(=O)CC(c1ccco1)C2 (stereo not given) | inactive
67 | Cn1nnnc1Sc1ncnc2scc(-c3ccc(Br)cc3)c12 | inactive
68 | COc1cccc(CNc2ccc(S(=O)(=O)Nc3cccnc3)cc2)c1O | inactive
69 | CC(=O)c1cccc(-c2csc(N3CCC(C(N)=O)CC3)n2)c1 | inactive
70 | Cc1cc(C)nc(NC(=S)N2CCN(c3nc(C)cnc3C)CC2)c1 | inactive
71 | O=C(Nc1cccc(C(F)(F)F)c1)c1cccs1 | inactive
72 | COc1ccc(C2Nc3ccccc3C(=O)N2Cc2ccc(Cl)cc2)cc1COc1ccc(NC(C)=O)cc1 (stereo not given) | inactive

Row | SMILES | Potency
73 | O=S(=O)(c1ccc2c(c1)OCCO2)N1CCN(S(=O)(=O)c2c(F)cccc2F)CC1 | inactive
74 | COc1cccc(C2c3c(ncn(-c4ccccn4)c3=N)Oc3ccc4ccccc4c32)c1 (stereo not given) | inactive
75 | O=C(NCCc1nc2ccccc2n1CCCc1ccccc1)C1CCCCC1 | inactive
76 | CNc1oc(-c2cccc(Cl)c2)nc1C#N | inactive
77 | CC(C)(C)OC(=O)N1CCN(c2ccc(NCc3cc(-c4ccc(C#N)cc4)co3)cc2)CC1 | inactive
78 | O=C(NCCCc1cnc[nH]1)NCCCN(Cc1ccc(Cl)c(Cl)c1)c1ccc(Br)cn1 | inactive
79 | CCOc1ccc(-c2csc(N3CCC(C(N)=O)CC3)n2)cc1 | inactive
80 | O=C(NCCc1nc2ccccc2n1CCOc1ccc(Cl)cc1)C1CCCCC1 | inactive
81 | O=C1c2ccccc2C(=O)N1c1ncccc1O | inactive
82 | Cn1c2cc(CO)sc2c2cnn(Cc3ccccc3F)c(=O)c21 | inactive
83 | CCN1CCN(C(=S)c2ccc(O)cc2)CC1 | inactive
84 | CC(C)c1ccccc1-c1nc2c(c(NCc3ccc(-c4cccnc4)cc3)n1)CCNC2 | inactive
85 | O=C1CCCC2=C1C(c1ccncc1Cl)N=C(Nc1nc3ccccc3o1)N2 (stereo not given) | inactive
86 | Cc1ccc(OCCn2c(CCNC(=O)c3ccc(Cl)cc3)nc3ccccc32)cc1 | inactive
87 | CC1(C)CC(=O)C2=C(C1)NC(Nc1nc3ccccc3o1)=NC21CCCC1 | inactive
88 | O=C(Nc1nnc(-c2ccncc2)s1)Oc1ccc2ccccc2c1 | inactive
89 | O=C(Nc1ccccc1)OCc1c(-c2ccccc2)no[n+]1[O-] | inactive
90 | CCOC(=O)C1CCN(c2ncc(-c3ccc4c(c3)OCCCO4)s2)CC1 | inactive
91 | NC(=O)c1c(NC(=O)c2ccncn2)sc2c1CCCC2 | inactive
92 | COc1cccc(CN2C(=O)c3ccccc3NC2c2ccc(OC)c(COc3c(C)cc(NC(C)=O)cc3C)c2)c1 (stereo not given) | inactive
93 | CC(C)CC(O)C(=O)Nc1cc(C(F)(F)F)ccc1Cl (stereo not given) | inactive
94 | Cc1cc(NS(=O)(=O)c2cc3c(cc2F)NC(=O)CC3)ccc1F | inactive
95 | Cc1cc2c(s1)c1cnn(Cc3c(F)ccc(C)c3F)c(=O)c1n2C | inactive
96 | COc1ccc(C2=Nn3c(nnc3-c3ccccc3C(F)(F)F)SC2)cc1OC1CCOC1 (stereo not given) | inactive

Row | SMILES | Potency
97 | Cc1cc(C)nc(NC(=S)N2CCN(c3ccc4c(c3)OCO4)CC2)c1 | inactive
98 | COc1ccccc1C1=Nn2c(COc3ccccc3)nnc2SC1 | inactive
99 | Cc1ccc(Nc2nc(C#N)nc(NC3CCCC3)n2)cc1 | inactive
100 | O=C(c1ccc2c(c1)ncn2-c1cccc(C(F)(F)F)c1)N1CCCCC1 | inactive
101 | COc1ccc(C2Nc3ccccc3C(=O)N2Cc2ccccc2)cc1COc1ccccc1OC (stereo not given) | inactive
102 | CC(=O)c1ccc(NC(=O)c2cnn3c(C)cc(C)nc23)cc1 | inactive
103 | CC(C)(C)Nc1nc(C#N)nc(Nc2ccccc2)n1 | inactive
104 | O=C(O)c1ccc(-c2cccc(-c3nn4c(=O)cc(N5CCNCC5)nc4s3)c2)cc1 | inactive
105 | O=C1c2ccccc2NC(c2ccccc2O)N1Cc1ccccc1 (stereo not given) | inactive
106 | Cc1ccc(-c2cc(C(=O)Nc3ccc(S(=O)(=O)Nc4ccc(C#N)cc4)cc3)c3ccccc3n2)cc1C | inactive
107 | CN(C)c1cccc(-c2ncnc(N3CCC(C(N)=O)CC3)n2)c1 | inactive
108 | Oc1ccc(Nc2nc(-c3ccncc3)nc3ccccc23)cc1F | inactive
109 | N#Cc1ccc(NS(=O)(=O)c2ccc3c(c2)CCC(=O)N3)cc1 | inactive
110 | Cc1ccc(S(=O)(=O)Nc2cccc3cccnc23)c([N+](=O)[O-])c1 | inactive
111 | CN(c1ccccc1)c1ccc(CNc2nn3c(=O)c4ccccc4nc3s2)cc1 | inactive
112 | Cc1ccc(CNc2ncnc3cc(-c4ccc5c(c4)OCO5)ccc23)o1 | inactive
113 | Cc1ccccc1C[C@H](C(=O)O)N1C(=O)c2ccc(C(=O)O)cc2C1=O | inactive
114 | C[C@@](Cc1ccccc1)(C(=O)O)N1C(=O)c2ccc(C(=O)O)cc2C1=O | inactive
115 | C=CCNc1oc(-c2cccs2)nc1C#N | inactive
116 | CC(=O)Nc1sc2c(c1-c1cccc(N(C)C)c1)CCNC2 | inactive
117 | O=C(CSc1nnc(-c2cccc([S+](=O)([O-])N3CCCC3)c2)n1-c1ccccc1)Nc1ccc(Br)cc1 | inactive
118 | N#Cc1c(-c2ccc3ccccc3c2)no[n+]1[O-] | inactive
119 | COc1ccccc1-c1nc(NCc2ccc(-c3cccnc3)cc2)c2ccccc2n1 | inactive
120 | N#Cc1cccc(-c2csc(N3CCC(C(N)=O)CC3)n2)c1 | inactive
